# Laboratory results published in PubChem BioAssay (EPA / NIEHS).
# Values joined by “and” are separate entries in the source; they are usually repeats but may differ in a detail not shown here. Equal entries are not always repeated. Active and inactive are the calls of the source. How the source made its calls: active means hit-call score of the fitted dose curve at least 0.9, where 1 is the maximum; inactive means score below 0.9.
# Assay: UKN2_HCS_IMR90_cell_viability: Viability Assessment in the University of Konstanz (UKN) Leist Lab Neural Crest Cell Migration Assay in human induced IMR90 Pluripotent Stem Cells (UKN2) (AID 2284233);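 further: cells exposed to compound for 24 h after a 24 h migration phase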
# Protocol: UKN2_HCS_IMR90 is a cell-based, multiplexed-readout assay screening for neural crest cell migration and cell viability that uses IMR90 (neural crest cells differentiated from iPSC), a human embryo cell line, with measurements taken at […] after chemical dosing in a microplate: 96-well plate. UKN2, also known as cMINC, is an assay that uses IMR90 cells (neural crest cells differentiated from iPSC) as a model of neural crest cell migration. 24 hr after cell seeding, cell migration was initiated and proceeded for 24 hr. Then, chemical was applied, and after 24 hr of exposure migration and viability were assessed using high-content imaging of cells stained with calcein-AM and Hoechst H-33342.UKN2_HCS_IMR90_cell_viability is an assay component measured from the UKN2_HCS_IMR90 assay. It is designed to make measurements of enzyme activity, a form of viability reporter, as detected with Fluorescence intensity signals by HCS Fluorescent Imaging.The assay endpoint UKN2_HCS_IMR90_cell_viability was analyzed with bidirectional fitting relative to DMSO as the negative control and baseline of activity. Using a type of viability reporter, gain or loss-of-signal activity can be used to understand viability effects. To generalize the intended target to other relatable targets, this assay endpoint is annotated to the cell cycle intended target family, where the subfamily is viability.
# The wells are coated with PLO/laminin/fibronectin. Then, silicone stoppers are placed into the wells of a 96-well plate. Cells are seeded around the stoppers and allowed to attach for 24 hours. Day 0: The silicone stoppers are removed and the medium is replaced with pre-warmed, fresh N2-S medium containing the cytokines EGF and FGF. Cells are allowed to migrate into the cell free area. Day 1: 25 ul of the 5x concentrated toxicants are added to the wells. The cells plus toxicants are incubated for 24 h. Day 2: Cells are stained with calcein-AM and Hoechst (H-33342) for 30 min before imaging with a high content imaging microscope. Quantification of migration and viability is done by high content imaging analysis.
Structure (SMILES),outcome,AC50
CCOP(=S)(Oc1cnc(C(C)(C)C)nc1)OC(C)C (stereo not drawn),inactive,–
CCOP(=O)(OCC)Oc1cc(C)nc(C(C)C)n1,inactive,–
CCCSP(=O)(OCC)SCCC,inactive,–
CN(C)[C@@H]1C(=O)C(C(N)=O)=C(O)[C@@]2(O)C(=O)C3=C(O)c4c(O)cccc4[C@@](C)(O)[C@H]3[C@H](O)[C@@H]12,–,90 µM (active)
CCOP(=O)(NC(C)C)Oc1ccc(SC)c(C)c1 (stereo not drawn),inactive,–
CCOC(=O)CC(SP(=O)(OC)OC)C(=O)OCC (stereo not drawn),inactive,–
O=[N+]([O-])c1cc(C(F)(F)F)c(Cl)c([N+](=O)[O-])c1Nc1ncc(C(F)(F)F)cc1Cl,–,1.48 µM (active)
CCCCSP(=O)(SCCCC)SCCCC,inactive,–
COP(=O)(OC)OC(Br)C(Cl)(Cl)Br (stereo not drawn),–,21.6 µM (active)
CCOP(=S)(OCC)OC(Cl)C(Cl)(Cl)Cl (stereo not drawn),inactive,–
CC(=NC#N)N(C)Cc1ccc(Cl)nc1,inactive,–
CON=C(C(=O)OC)c1ccccc1CON=C(C)c1cccc(C(F)(F)F)c1,–,50 µM (active)
CC[C@H](C)[C@H]1O[C@]2(C=C[C@@H]1C)C[C@@H]1C[C@@H](C/C=C(\C)[C@@H](O[C@H]3C[C@H](OC)[C@@H](O[C@H]4C[C@H](OC)[C@@H](NC)[C@H](C)O4)[C@H](C)O3)[C@@H](C)/C=C/C=C3\CO[C@@H]4[C@H](O)C(C)=C[C@@H](C(=O)O1)[C@]34O)O2,–,3.1 µM (active) and 3.81 µM (active)
